Data published in PubChem BioAssay AID1030 (National Center for Advancing Translational Sciences (NCATS), 2008).
Among all 220,000 compounds or so, about 16,000 (7.3%) were called active. Another 25% or so got no clear call; they are omitted. This is one part of a sample in which actives are shown more often than they occur. Calls follow the shape of the dose curve; as a rule, active = well fitted inhibition curve with a large enough effect (not every such curve was filed as active); inconclusive = small, poorly fitted or top-dose-only effect, or another doubt; inactive = no such curve, though single readings can be large or run the other way.

biological target: Aldehyde dehydrogenase 1A1 (Homo sapiens) (UniProt P00352); test: qHTS Assay for Inhibitors of Aldehyde Dehydrogenase 1 (ALDH1A1); settings: Purified ALDH1A1, NADH fluorescence, propionaldehyde substrate; series mostly up to 75.3 µM; activity, negative = inhibition: at the top concentration;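 as to activity, negative = inhibition: plate controls were no enzyme wells and a reference inhibitor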
Sequence (P00352 whole entry, looked up): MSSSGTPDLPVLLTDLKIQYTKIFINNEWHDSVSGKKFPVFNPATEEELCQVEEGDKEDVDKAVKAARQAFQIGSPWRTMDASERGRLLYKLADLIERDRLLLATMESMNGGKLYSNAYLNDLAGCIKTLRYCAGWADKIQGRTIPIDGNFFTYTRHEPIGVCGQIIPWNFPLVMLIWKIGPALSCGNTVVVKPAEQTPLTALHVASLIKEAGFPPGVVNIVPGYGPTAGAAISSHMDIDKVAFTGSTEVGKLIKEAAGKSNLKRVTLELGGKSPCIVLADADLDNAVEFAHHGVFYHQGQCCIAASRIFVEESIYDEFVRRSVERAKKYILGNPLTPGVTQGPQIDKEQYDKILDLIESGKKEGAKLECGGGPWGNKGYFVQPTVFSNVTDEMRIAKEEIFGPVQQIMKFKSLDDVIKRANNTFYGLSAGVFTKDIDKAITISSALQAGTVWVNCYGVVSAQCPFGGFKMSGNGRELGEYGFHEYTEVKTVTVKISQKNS
Potency is read from the fitted curve at half-maximal effect.

SMILES | activity, negative = inhibition | Potency
Cc1nnc(SCC(N)=O)n1CC1CCCO1 (stereo unspecified) | 8.21% (inactive) | –
CCOc1ccc(NC(=O)C2CCCN(C(=O)Nc3ccccc3)C2)cc1 (stereo unspecified) | 5.91% (inactive) | –
COc1cc2c(cc1/C=C1/NC(=O)N(c3ccccc3)C1=O)OCO2 | – | 3.98 µM (active)
CCC1CCCCN1C(=O)CSc1nc2c(c(=O)n(C)c(=O)n2C)n1C (stereo unspecified) | – | 12.6 µM (active)
Cc1nnc(SCCCCSc2nnc(C)c(=O)[nH]2)[nH]c1=O | -9.54% (inactive) | –
CCn1c(SCc2cc(=O)n3ccsc3n2)nc2ccccc21 | 9.12% (inactive) | –
Cc1nn(-c2ccccc2)c(=O)c2noc(C)c12 | -1.15% (inactive) | –
Cc1cc(C)c2c(-n3cccc3)c(C(=O)NNS(=O)(=O)c3ccc(F)cc3)sc2n1 | – | 2.24 µM (active)
CC(C)(C)C(=O)CSc1nc2ccccc2o1 | -5.51% (inactive) | –
COc1cccc(OC)c1C(=O)NC(=S)Nc1ccc(N2CCOCC2)c(Cl)c1 | -9.29% (inactive) | –
CCc1nc(C)cn1S(=O)(=O)c1cc(OC)c(C)cc1C | 3.56% (inactive) | –
CC(=O)Nc1ccc(C(=O)OCC(=O)Nc2ccc([N+](=O)[O-])cc2C(F)(F)F)cc1 | -0.0444% (inactive) | –
CCN(C(=O)CSc1ncn[nH]1)c1cccc2ccccc12 | – | 25.1 µM (active)
Cc1c(Cl)cccc1NC(=O)CSc1ccc(-c2cccnc2)nn1 | 11.5% (inactive) | –
CCCCN(CC)CCCNC(=O)c1ccc(CSc2nc3ccncc3[nH]2)cc1 | 5.75% (inactive) | –
Cc1ccc(-n2c(O)c(C=Nc3ccc(S(=O)(=O)Nc4ncccn4)cc3)c3ccccc3c2=O)cc1C | 5.14% (inactive) | –
CCN(CC)S(=O)(=O)c1ccc(N(C)CCc2ccc(OC)c(OC)c2)nc1 | 6.98% (inactive) | –
COc1ccc(S(=O)(=O)NCC2CCCN(C(=O)c3occc3C)C2)cc1 (stereo unspecified) | – | 4.47 µM (active)
O=C(O)CSCC(=O)Nc1ccc(C(F)(F)F)cc1 | -4.77% (inactive) | –
COC(=O)c1cc(NC(=O)c2nn(C)c(=O)c3ccccc23)cc(C(=O)OC)c1 | -2.63% (inactive) | –
C=C(C)C(=O)c1ccc(F)cc1 | 0.333% (inactive) | –

SMILES | activity, negative = inhibition | Potency
Cc1[nH]c2ccccc2c1-c1ccc(Cl)nn1 | -5.07% (inactive) | –
Cc1noc(/C=C/c2ccco2)c1S(=O)(=O)N1CCC(C(=O)Nc2ccc(Cl)cn2)CC1 | – | 15.8 µM (active)
Nc1cc(=O)nc(SCc2ccccc2)n1Cc1ccco1 | 12.6% (inactive) | –
Cc1ccc(OCC(=O)N2CCN(C(=O)c3cccnc3)CC2)cc1 | -3.66% (inactive) | –
CC1=C/C(=N\OS(=O)(=O)c2ccccc2)C=CC1=O | – | 11.2 µM (active)
Cc1ccc2c(c1)C(O)(CC(=O)c1cccc(-n3cccc3)c1)C(=O)N2 (stereo unspecified) | 3.09% (inactive) | –
CNC(=O)NC(=O)CSc1nnc(-c2ccc(F)cc2)n1CC1CCCO1 (stereo unspecified) | -7.93% (inactive) | –
CN1CCN(NC(=O)c2ccc(S(=O)(=O)N3CCCCCC3)cc2)CC1 | -2.19% (inactive) | –
COCCN1C(=O)N[C@@H](CCc2ccccc2)[C@H](C(C)=O)[C@H]1C | 3.4% [at 13.5 µM] (inactive) | –
Cc1ccc(S(=O)(=O)NCC(C)NS(C)(=O)=O)cc1 (stereo unspecified) | – | 14.1 µM (active)
C=CCn1c(COc2ccccc2F)nnc1SCC(=O)N1CC(=O)Nc2ccccc21 | -4.67% (inactive) | –
COc1ccc(C(=O)COC(=O)c2nn(C)c(=O)c3ccccc23)c(OC)c1 | 4.94% (inactive) | –
O=C(CN1C(=O)/C(=C/c2ccccc2F)Sc2ccccc21)NCc1cccnc1 | – | 20 µM (active)
CC1(CCC(=O)OC2CCCCC2)OCCO1 | -6.23% [at 13.5 µM] (inactive) | –
CCOC(=O)CSc1nnc(CNC(=O)c2cccs2)n1-c1ccccc1 | -0.494% (inactive) | –
c1ccc(Nc2n[nH]nc2-c2ccccc2)cc1 | 9.07% (inactive) | –
Cc1cccc(OCc2ccc(C(=O)Nc3ccc(F)cc3)cc2)c1 | 7.42% (inactive) | –
CCN(CC)CCNC(=O)c1ccc(NC(=O)c2c(F)cccc2Cl)cc1 | -2.52% (inactive) | –
Cc1ccccc1CN1C[C@@H]2C[C@@H](c3cn(C)nc3-c3ccccc3)N3CCC[C@@]23C1=O | – | 1.58 µM (active)
CC1CCN(c2nc3c(c(=O)[nH]c(=O)n3C)n2CCCc2ccccc2)CC1 | – | 31.6 µM (active)
CCN1CCC2(CCN(Cc3cn[nH]c3-c3ccc(OC)c(F)c3)C2)C1 (stereo unspecified) | -5.12% (inactive) | –

SMILES | activity, negative = inhibition | Potency
COc1ccc(C2CC(c3cccs3)=NN2C(=O)CSc2nncs2)cc1OC (stereo unspecified) | -3.31% (inactive) | –
CCn1cc(C(=O)N2CCN(Cc3ccc4c(c3)OCO4)CC2)c2cc(OC)c(OC)cc2c1=O | – | 2.24 µM (active)
CCOc1cc(/C=N/NC(=O)c2ccc(CSc3nncn3C)cc2)ccc1OCC(=O)N1CCOCC1 | 1.26% (inactive) | –
CN1CCN(S(=O)(=O)c2cccc(C(=O)O)c2)CC1 | 5.17% (inactive) | –
O=C(CN1CCN(C/C=C/c2ccccc2)CC1)Nc1ccc(F)cc1F | 9.94% (inactive) | –
C/C(=N/OC(=O)c1c(-c2c(F)cccc2Cl)noc1C)c1cnccn1 | -4.17% (inactive) | –
O=C(c1ccc(F)cc1)N1CCC(n2nnc3ccccc32)CC1 | -4.1% (inactive) | –
CCCCS(=O)(=O)N1C2=NC(C(=O)OC)=C(C(=O)OC)[C@@H]3N(Cc4ccccc4)c4ccccc4[C@]23C[C@H]1C(=O)OC | 1.36% [at 13.5 µM] (inactive) | –
CCCCC[C@H](O)/C=C/[C@@H]1[C@@H](CC(=O)CCC(=O)O)[C@@H](O)C[C@H]1O | 3.43% (inactive) | –
C[C@H]1Cc2c(-c3ccccc3)nc3c(c2CO1)CN(C(=O)C1CC1)CC3 | 8.3% [at 13.5 µM] (inactive) | –
CC(C)(C)NC(=O)NC(=O)COC(=O)C1(C)CC1(Cl)Cl (stereo unspecified) | 10.1% (inactive) | –
COc1cccc(CC(=O)N2CCc3nc(COc4ccccc4)c4c(c3C2)CO[C@@H](C)C4)c1 | 6.69% [at 13.5 µM] (inactive) | –
CCCCN1C(=O)CCC(C(=O)O)C1c1ccc(OC)cc1 (stereo unspecified) | 17.7% (inactive) | –
CCCc1nc2ccccc2c(C(=O)OCC(=O)c2ccc3c(c2)NC(=O)CO3)c1CC | 9.72% (inactive) | –
CCOC(=O)c1ccccc1C(=O)N1CCOCCOCCOCC1 | 9.52% (inactive) | –
Cc1ccc(C2CCN(C(=S)Nc3cccc(Cl)c3)C2)cc1 (stereo unspecified) | -1.08% (inactive) | –
COc1ccc(-c2nn(-c3ccccc3)cc2/C=C\C(=O)Nc2ccc(C(=O)O)cc2)cc1 | -6.04% (inactive) | –
CCn1c(SCC(=O)NCc2ccco2)nnc1-c1ccc(N)cc1 | 6.6% (inactive) | –
COc1ccc(NC(=O)C(=O)NCC(=O)Nc2cccc(C(F)(F)F)c2)cc1 | 0.589% (inactive) | –
